Laboratory results published in the supplement of paper PMC4466140.

B1: unnamed (peptide)
chain: PPPPPPPPPPPLPQS

Target: AgAbp1
Assay: SPOT peptide array binding signal intensity (averaged, normalized) (arbitrary units (background-subtracted, floor 0; scale differs between SH3 domains)); higher = stronger binding of the SH3 domain to the peptide
In short: (§1)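 Peptides were synthetic 15-mers on cellulose membranes, with every cysteine replaced by serine. They were incubated overnight at 4°C with GST-SH3 domains from four yeast species at 10 μg/ml in TBS-based blocking buffer. Binding signal, the replicate-averaged normalized and background-subtracted spot intensity, is in arbitrary units that differ between domains.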

Row | Binder | SPOT peptide array binding signal intensity
1 | B1 | 9

Target: AgBbc1
Assay: as above
In short: as §1

Row | Binder | SPOT peptide array binding signal intensity
2 | B1 | 0.5

Target: AgBem1-D1
Assay: as above
In short: as §1

Row | Binder | SPOT peptide array binding signal intensity
3 | B1 | 28

Target: AgBzz1-D1
Assay: as above
In short: as §1

Row | Binder | SPOT peptide array binding signal intensity
4 | B1 | 5

Target: AgBzz1-D2
Assay: as above
In short: as §1

Row | Binder | SPOT peptide array binding signal intensity
5 | B1 | 1

Target: AgCyk3
Assay: as above
In short: as §1

Row | Binder | SPOT peptide array binding signal intensity
6 | B1 | 2

Target: AgFus1
Assay: as above
In short: as §1

Row | Binder | SPOT peptide array binding signal intensity
7 | B1 | ≤ 0

Target: AgHof1
Assay: as above
In short: as §1

Row | Binder | SPOT peptide array binding signal intensity
8 | B1 | 228

Target: AgHse1
Assay: as above
In short: as §1

Row | Binder | SPOT peptide array binding signal intensity
9 | B1 | ≤ 0

Target: AgLsb1
Assay: as above
In short: as §1

Row | Binder | SPOT peptide array binding signal intensity
10 | B1 | ≤ 0

Target: AgLsb4
Assay: as above
In short: as §1

Row | Binder | SPOT peptide array binding signal intensity
11 | B1 | ≤ 0

Target: AgMyo5
Assay: as above
In short: as §1

Row | Binder | SPOT peptide array binding signal intensity
12 | B1 | 688

Target: AgNbp2
Assay: as above
In short: as §1

Row | Binder | SPOT peptide array binding signal intensity
13 | B1 | 2

Target: AgRvs167
Assay: as above
In short: as §1

Row | Binder | SPOT peptide array binding signal intensity
14 | B1 | 4.67

Target: AgSho1
Assay: as above
In short: as §1

Row | Binder | SPOT peptide array binding signal intensity
15 | B1 | ≤ 0

Target: AgSla1-D1-D2
Assay: as above
In short: as §1

Row | Binder | SPOT peptide array binding signal intensity
16 | B1 | ≤ 0

Target: AgSla1-D3
Assay: as above
In short: as §1

Row | Binder | SPOT peptide array binding signal intensity
17 | B1 | 0.5

Target: CaAbp1-D1
Assay: as above
In short: as §1

Row | Binder | SPOT peptide array binding signal intensity
18 | B1 | 4.5

Target: CaAbp1-D2
Assay: as above
In short: as §1

Row | Binder | SPOT peptide array binding signal intensity
19 | B1 | 3

Target: CaBbc1
Assay: as above
In short: as §1

Row | Binder | SPOT peptide array binding signal intensity
20 | B1 | ≤ 0

Target: CaBem1-D1
Assay: as above
In short: as §1

Row | Binder | SPOT peptide array binding signal intensity
21 | B1 | ≤ 0

Target: CaBzz1-D1
Assay: as above
In short: as §1

Row | Binder | SPOT peptide array binding signal intensity
22 | B1 | 1610

Target: CaBzz1-D2
Assay: as above
In short: as §1

Row | Binder | SPOT peptide array binding signal intensity
23 | B1 | 313

Target: CaCyk3
Assay: as above
In short: as §1

Row | Binder | SPOT peptide array binding signal intensity
24 | B1 | ≤ 0

Target: CaFus1
Assay: as above
In short: as §1

Row | Binder | SPOT peptide array binding signal intensity
25 | B1 | 8.5

Target: CaHof1
Assay: as above
In short: as §1

Row | Binder | SPOT peptide array binding signal intensity
26 | B1 | 0.75

Target: CaHse1
Assay: as above
In short: as §1

Row | Binder | SPOT peptide array binding signal intensity
27 | B1 | 11.2

Target: CaLsb1
Assay: as above
In short: as §1

Row | Binder | SPOT peptide array binding signal intensity
28 | B1 | 2.25

Target: CaLsb4
Assay: as above
In short: as §1

Row | Binder | SPOT peptide array binding signal intensity
29 | B1 | 16

Target: CaMyo5
Assay: as above
In short: as §1

Row | Binder | SPOT peptide array binding signal intensity
30 | B1 | 235

Target: CaNbp2
Assay: as above
In short: as §1

Row | Binder | SPOT peptide array binding signal intensity
31 | B1 | 34

Target: CaRvs167
Assay: as above
In short: as §1

Row | Binder | SPOT peptide array binding signal intensity
32 | B1 | 2.83

Target: CaRvs167-3
Assay: as above
In short: as §1

Row | Binder | SPOT peptide array binding signal intensity
33 | B1 | ≤ 0

Target: CaSho1
Assay: as above
In short: as §1

Row | Binder | SPOT peptide array binding signal intensity
34 | B1 | ≤ 0

Target: CaSla1-D1-D2
Assay: as above
In short: as §1

Row | Binder | SPOT peptide array binding signal intensity
35 | B1 | ≤ 0

Target: CaSla1-D3
Assay: as above
In short: as §1

Row | Binder | SPOT peptide array binding signal intensity
36 | B1 | 1

Target: ScAbp1
Assay: as above
In short: as §1

Row | Binder | SPOT peptide array binding signal intensity
37 | B1 | ≤ 0
